# Experimental data: PubChem BioAssay (NCATS)
# Inconclusive results are not listed. Where a call stands in place of a potency, no number is given. A number with no mark means an inactive call. Active and inactive are the calls of the source. Calls come from the whole dose curve; as a rule, active = well fitted cell-killing curve with a large enough effect; inconclusive = small, poorly fitted or top-dose-only effect, or effect the other way; inactive = no such curve, though single readings can be large or run the other way.
# How the values were obtained:
# [1] = Viability qHTS for spleen associated tyrosine kinase inhibitor (SYKi) naive MV4-11 cells (AID 1963823); note: nearly all actives have a fitted effect of over 40% in size
# Outline: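 SYK inhibitor-naive MV4-11 cells, 500 per well, exposed to compounds for 72 hr at 37 C, 5% CO2. Viability read as CellTiter-Glo luminescence after 10 min at room temperature.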
# [2] = Viability qHTS for spleen associated tyrosine kinase inhibitor (SYKi) drug resistant MV4-11 cells (AID 1963824); note: nearly all actives have a fitted effect of over 35% in size
# Outline: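 SYK inhibitor-resistant MV4-11 AML cells, 500 per well, added to predispensed compounds and incubated 72 hr at 37 C, 5% CO2. Viability measured by CellTiter-Glo luminescence after 10 min at room temperature.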
# Potency is the fitted concentration of half-maximal effect.
Compound,Potency [1],Potency [2],viability (% of control) [1],"viability, % of control [2]"
CCC1=C(C)C(=O)C(C)CC12C(=O)CCC2C(=O)O (configuration not stated),inactive,inactive,–,–
CC(=O)c1ccc(O[C@@H]2O[C@H](CO[C@@H]3OC[C@@H](O)[C@H](O)[C@H]3O)[C@@H](O)[C@H](O)[C@H]2O)cc1,inactive,inactive,–,–
NC(=O)c1cccc2[nH]c(-c3ccc(C4CCCN4)cc3F)nc12 (configuration not stated),13 µM (active),16.4 µM (active),–,–
C/C=C/C=C/C=C/C(=O)O[C@@H]1C=C(CO)C(O)(C(=O)O)[C@@]2(C)CCCC(C)(C)[C@H]12 (some centres not stated),inactive,inactive,–,–
CC(C)CNC(=O)/C=C/CCCCc1ccc2c(c1)OCO2,inactive,inactive,–,–
CC(C)=CC[C@H]1O[C@]2(O)C([C@H]3CCC4[C@@]5(C)CC[C@H](O[C@@H]6O[C@H](CO)[C@H](O)[C@H](O[C@@H]7O[C@H](CO)[C@@H](O)[C@H](O)[C@H]7O)[C@H]6O[C@@H]6O[C@@H](C)[C@H](O)[C@@H](O)[C@H]6O)C(C)(C)C5CC[C@@]4(C)[C@]3(C)[C@H]2O)[C@@]1(C)O (some centres not stated),–,–,84.2% [at 9.25 µM],80.7% [at 9.25 µM]
C=CCc1ccc(O[C@@H]2O[C@H](CO)[C@@H](O)[C@H](O)[C@H]2O)c(OC)c1,inactive,inactive,–,–
CC(C)(C)c1ccc(C(=O)Nc2cn3cc(-n4ccnc4)ccc3n2)cc1,1.84 µM (active),5.17 µM (active),–,–
C=C(C)C1CCC2(C(=O)O[C@@H]3O[C@H](CO[C@@H]4O[C@H](CO)[C@@H](O)[C@H](O)[C@H]4O)[C@@H](O)[C@H](O[C@@H]4O[C@@H](C)[C@H](O)[C@@H](O)[C@H]4O)[C@H]3O)CCC3(C(=O)O)C(CCC4C5(C)CCC(O)C(C)(C)C5CCC43C)C12 (some centres not stated),–,–,84.2% [at 9.25 µM],114% [at 9.25 µM]
CCOC(=O)c1cnn(-c2ccccc2)c1NC(=O)c1cc2nc(-c3ccco3)cc(C(F)(F)Cl)n2n1,inactive,inactive,–,–
COc1c(OC2OC(CO)C(O)C(O)C2O)ccc(O)c1C(=O)OCc1ccccc1O[C@@H]1O[C@H](CO)[C@@H](O)[C@H](O)[C@H]1O (some centres not stated),inactive,inactive,–,–
CC1=CC(=O)C(=C(C)C)CC2C1CCC2(C)O (configuration not stated),inactive,inactive,–,–
O=C(OCC1=CC(O)C2C=CO[C@@H](O[C@@H]3O[C@H](CO)[C@@H](O)[C@H](O)[C@H]3O)C12)c1ccccc1 (some centres not stated),inactive,inactive,–,–
CC(C)n1nc(-c2ccc(NC(=O)Nc3cccc(C(F)(F)F)c3)cc2)c2c(N)ncnc21,inactive,inactive,–,–
CC1(C)CC[C@]2(C(=O)O)CC[C@]3(C)C(=CCC4[C@@]5(C)C[C@@H](O)[C@H](O)C(C)(C)C5CC[C@]43C)[C@@H]2[C@@H]1O (some centres not stated),inactive,inactive,–,–
CCOCCn1nc(CC)c2nc(N3CCC(C(=O)O)CC3)nc(Nc3cc(C)ccn3)c21,inactive,inactive,–,–
Clc1ccccc1CNCC1CCC(CNCc2ccccc2Cl)CC1 (configuration not stated),11.6 µM (active),14.6 µM (active),–,–
CN1CCN(C(=O)c2ccc(Nc3nccc(-c4cccs4)n3)cc2Cl)CC1,0.731 µM (active),2.06 µM (active),–,–
Nc1ccc(S(=O)(=O)Nc2nccs2)cc1,inactive,inactive,–,–
CC(=O)OC[C@@]12[C@@H](OC(C)=O)C[C@@H](C)[C@](C)([C@@H]3C[C@H]4C=CO[C@H]4O3)[C@H]1CCC[C@]21CO1,inactive,inactive,–,–
CNC(=O)c1cc(Oc2ccc3nc(N[C@@H]4CCCC[C@H]4O)sc3c2)ccn1,13 µM (active),11.6 µM (active),–,–
CCC(C)/C=C(C)/C=C/C1=CC2=C(Cl)C(=O)C(C)(OC(C)=O)C(=O)C2=CN1C1CCCCN(C(CCC(N)=O)C(=O)O)C1=O (configuration not stated),inactive,inactive,–,–
OC[C@H]1O[C@@H](OC/C=C/c2ccc(O)cc2)[C@H](O)[C@@H](O)[C@@H]1O,inactive,inactive,–,–
COC(=O)C1=CO[C@@H](O[C@@H]2O[C@H](CO)[C@@H](O)[C@H](O)[C@H]2O)[C@H]2[C@@H]1C=C[C@]21C=C([C@H](C)OC(=O)/C=C/c2ccc(O[C@@H]3O[C@H](CO)[C@@H](O)[C@H](O)[C@H]3O)cc2)C(=O)O1,inactive,inactive,–,–
C=C1[C@H]2CC[C@H](C(=O)O)[C@@]23CC[C@H](C3)C1(C)C,inactive,inactive,–,–
CCOC(=O)c1cccc(CNc2ccc(N(C)C(=O)Nc3ccccc3)cc2)c1,18.4 µM (active),11.6 µM (active),–,–
